Five compounds from PubChem BioAssay (NCATS) can be followed below.

Values joined by “and” are separate entries in the source; they are usually repeats but may differ in a detail not shown here. Equal entries are not always repeated. Results filed as inconclusive are left out. Active and inactive are the calls of the source. Unless noted, calls follow the shape of the full dose curve.

For experiment [1], the target named is Estrogen receptor (Homo sapiens) (UniProt P03372). Briefly: qHTS assay for small molecule antagonists of estrogen receptor alpha signaling (AID 588513; active = well fitted curve in the direction sought with a large enough effect in the signal ratio, with a control signal flat, not every such curve was filed as active; the % refers to the signal ratio; also: % is scaled to controls: 0 for no effect and ±100 for the full control effect). The method in brief: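 Beta-lactamase reporter, antagonist mode, HEK 293 GripTite cells; 0.5nM E2 stimulus, 18 h, 37 C; CCF4 dye 2 h RT; fluorescence. IC50 and efficacy from Hill fits, normalized to E2 and DMSO.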
(In general: qHTS replaces the single test concentration by a dilution series.)

The target is the same in experiment [2]. As to the kind of experiment: qHTS assay for small molecule agonists of estrogen receptor alpha signaling (AID 588514).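 Also: 0% = vehicle only and 100% = reference agonist; nearly all actives have a fitted effect of over 70% in size.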 In short, it runs like this: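 EC50 and efficacy came from Hill fits of beta-lactamase reporter signal (CCF4 dye, 2 h at room temperature) scaled between DMSO and 20 nM 17-beta-estradiol. Agonist mode: HEK293 ER-alpha-UAS-bla cells in charcoal/dextran-stripped serum medium, 18 h compound exposure at 37 C.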

The target of experiment [3] is Peroxisome proliferator-activated receptor delta (Homo sapiens) (UniProt Q03181). Briefly: qHTS assay for small molecule agonists of peroxisome proliferator-activated receptor delta signaling (AID 588534).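 Also: 0% = DMSO basal wells and 100% = positive control agonist at 10 µM.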 In short, it runs like this:
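Agonist-mode beta-lactamase reporter readout (CCF4 dye, 2 h at RT) after 18 h at 37 °C exposure to a titration; Hill-equation fitting gave EC50 and maximal response.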

The target of experiment [4] is Peroxisome proliferator-activated receptor gamma (Homo sapiens) (UniProt P37231). Briefly: qHTS assay for small molecule agonists of peroxisome proliferator-activated receptor gamma signaling (AID 588536; active = well fitted curve in the direction sought with a large enough effect in the signal ratio, with a control signal flat, not every such curve was filed as active; the % refers to the signal ratio;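 also: 0% = DMSO basal wells and 100% = rosiglitazone at 2 µM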). In short, it runs like this:
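This is an agonist-mode beta-lactamase reporter assay in HEK293 PPAR-gamma-UAS-bla cells with 1% charcoal/dextran FBS. Compound titrations ran 16 h at 37 C before CCF4 detection. EC50 and efficacy are Hill fits scaled to 2 uM rosiglitazone (100%) and DMSO basal.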

Experiment [5] shares this target. As to the kind of experiment: qHTS assay for small molecule antagonists of peroxisome proliferator-activated receptor gamma signaling (AID 588537; active = well fitted inhibition curve with a large enough effect in the signal ratio, with a control signal flat, not every such curve was filed as active; the % refers to the signal ratio;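 also: reporter cells co-stimulated with 50 nM rosiglitazone agonist during compound treatment; % of control where 0% means no effect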). In short, it runs like this:
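Compounds are tested as concentration series for inhibition of rosiglitazone-driven (50 nM) reporter expression in GeneBLAzer PPAR-gamma-UAS-bla HEK293 cells. After 16 h at 37 C, CCF4 substrate is added for 2 h at room temperature and blue/green fluorescence is measured.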

The target of experiment [6] is Vitamin D3 receptor (Homo sapiens) (UniProt P11473). Briefly: qHTS assay for small molecule antagonists of vitamin D receptor signaling (AID 588541).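 Also: receptor activated by calcitriol during compound treatment; series mostly up to about 77 µM; % is scaled to controls: 0 for no effect and ±100 for the full control effect.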 The method in brief:
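VDR-UAS-bla HEK293T cells (2000/well, 2% charcoal-stripped FBS) were treated with titrated compounds plus 1-alpha,25-dihydroxyvitamin D3 (50 nM or 3 nM final) for 16 h at 37 C. CCF4 beta-lactamase fluorescence was read; Hill fits gave IC50.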

Experiment [7] has the same target. Briefly: qHTS assay for small molecule agonists of vitamin D receptor signaling (AID 588543).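 Also: 0% = DMSO basal and 100% = reference agonist control.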 The method in brief: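 β-lactamase reporter, VDR-UAS-bla HEK293T, agonist mode. Cells plated 5 h at 37 °C, compound titration 16 h at 37 °C, CCF4 dye 2 h RT, ratio 460/530 nm. Hill fit → EC50, efficacy vs 50 nM 1α,25-(OH)2D3.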
In experiment [8] the target is Retinoic acid receptor RXR-alpha (Homo sapiens) (UniProt P19793). As to the kind of experiment: qHTS assay for small molecule agonists of retinoid X receptor alpha signaling (AID 588544).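 Also: 0% = DMSO basal wells and 100% = reference agonist.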
The nature of experiment [9]: qHTS assay for small molecule antagonists of retinoid X receptor alpha signaling (AID 588546; active = well fitted inhibition curve with a large enough effect in the signal ratio, with a control signal flat, not every such curve was filed as active; the % refers to the signal ratio;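 also: cells stimulated with 9-cis-retinoic acid as agonist; % is scaled to controls: 0 for no effect and ±100 for the full control effect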). Particulars: HEK293T RXRa-UAS-bla, beta-lactamase ratio, antagonist mode; measured here: W530 green channel, cytotoxicity proxy. In short, it runs like this: (§1)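 Beta-lactamase reporter inhibition, read as CCF4 fluorescence ratio (ex 405, em 460/530 nm) after 2 h at RT. HEK293T UAS-bla cells, 2500/well, were stimulated with 9-cis-RA at 500 or 100 nM final alongside test compound for 18 h at 37 C.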

In experiment [10] the target is Retinoic acid receptor RXR-alpha (Homo sapiens) (UniProt P19793). The experiment is described as above. Particulars: HEK293T RXRa-UAS-bla, beta-lactamase ratio, antagonist mode. The method in brief:
as §1

Experiment [11] addresses Thyroid hormone receptor beta (Homo sapiens) (UniProt P10828). Briefly: qHTS assay for small molecule antagonists of thyroid hormone receptor beta signaling (AID 588547; active = well fitted inhibition curve with a large enough effect in the signal ratio, with a control signal flat, not every such curve was filed as active; the % refers to the signal ratio;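 also: cells stimulated with 0.4 nM T3 agonist during compound exposure; series mostly up to about 77 µM; % is scaled to controls: 0 for no effect and ±100 for the full control effect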). To be noted: TR-UAS-bla HEK293, beta-lactamase ratio, antagonist mode, 18 h. The method in brief: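 TR-UAS-bla GripTite HEK293 cells in 2% charcoal/dextran FBS medium were preincubated 4 h at 37 C, given compound (0.59 nM to 92 uM) plus 0.4 nM T3 (final) for 18 h, then CCF4 for 2 h at RT; Hill fit gave IC50.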

Experiment [12] is described as follows: qHTS assay for small molecule activators of the p53 signaling pathway (AID 651743; active = well fitted activation curve with a large enough effect in the signal ratio, not every such curve was filed as active; the % refers to the signal ratio; also: series mostly up to about 92 µM; % of control where 0% means no effect). To be noted: HCT-116 p53RE-bla, beta-lactamase FRET ratio, 16 h; activation: stronger effect = higher value. In short, it runs like this: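 Agonist-mode quantitative HTS in HCT-116 cells carrying a p53-response-element beta-lactamase reporter; 16 h compound treatment at 37 C, then FRET substrate loading for 2 h at room temperature and fluorescence read.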

Experiment [13] is described as follows: qHTS assay for environmental chemicals that activate the Aryl hydrocarbon Receptor (AhR) signaling pathway (AID 651777; active = well fitted curve in the direction sought with a large enough effect; an effect the other way counts as inactive or inconclusive; also: nearly all actives have a fitted effect of over 15% in size; also: potency is read from the fitted curve at half-maximal effect; as to activation: % of control where 0% means no effect). Particulars: 1A2-DRE human hepatoma cells, luciferase, 24 h; activation: stronger effect = higher value. In short, it runs like this: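 Quantitative HTS in stably transfected human liver-derived cells whose luciferase gene sits downstream of the CYP1A2 promoter and dioxin response element. After 24 hr exposure at 37 C, One-Glo luminescence was measured.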

Experiment [14] addresses Peroxisome proliferator-activated receptor alpha (Homo sapiens) (UniProt Q07869). Briefly: qHTS assay for small molecule agonists of the peroxisome proliferator-activated receptor alpha (PPARalpha) signaling pathway (AID 651778; active = well fitted curve in the direction sought with a large enough effect; an effect the other way counts as inactive or inconclusive; also: % of control where 0% means no effect). Particulars: PathHunter PPARalpha complementation, chemiluminescence, 6 h; max response: stronger effect = higher value. The method in brief: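 Cells plated at 2,000/well and held overnight at 37 C, 5% CO2, then compound added by pin tool for 6 hr; after PathHunter detection reagent and 60 min at room temperature, chemiluminescence from enzyme complementation was read.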

Experiment [15] is described as follows: qHTS assay for small molecule agonists of the antioxidant response element (ARE) signaling pathway measured by Nrf2-dependant transcriptional activity - cell viability counter screen (AID 720653; active = well fitted curve in the direction sought with a large enough effect in the repeat runs; an effect the other way counts as inactive or inconclusive; also: % is scaled to controls: 0 for no effect and ±100 for the full control effect). Particulars: ARE-bla HepG2 viability, CellTiter-Glo ATP luminescence, 16 h; max response: stronger effect = lower value. In short, it runs like this: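 ARE-bla HepG2 cells (2,000/well) rested 5 hrs at 37C/5% CO2, then exposed to compounds in DMSO for 16 hrs. Viability was read in the same wells as intracellular ATP by luminescence, 30 min at room temperature after reagent addition.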

Experiment [16] is described as follows: qHTS assay for cell viability of HEK293 cells (AID 743288; active = well fitted curve in the direction sought with a large enough effect; an effect the other way counts as inactive or inconclusive; also: % is scaled to controls: 0 for no effect and ±100 for the full control effect; nearly all actives have a fitted effect of over 50% in size). Particulars: ATP luminescence (CellTiter-Glo), 18 h; max response: stronger effect = lower value. The method in brief:
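ATP luminescence (CellTiter-Glo) reports metabolically competent cell number after parental HEK293 cells, 2,000/well, were treated with DMSO-dissolved compounds for 18 h at 37 C; reagent incubation 30 min, room temperature.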

Experiment [17] concerns the target Thyroid hormone receptor beta (Homo sapiens) (UniProt P10828). As to the kind of experiment: qHTS assay for small molecule agonists of thyroid hormone receptor beta signaling (AID 588545). The method in brief: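 In this cell-based screen, titrated compounds act on HEK 293 cells held in medium with 2% charcoal/dextran FBS, NEAA and pyruvate for 18 hrs at 37 C. Responses are expressed relative to T3 (10 nM) as 100% and basal DMSO as 0%.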

Experiment [18] can be described thus: qHTS assay for small molecule agonists of the antioxidant response element (ARE) signaling pathway measured by Nrf2-dependant transcriptional activity (AID 720636; active = well fitted curve in the direction sought with a large enough effect in the repeat runs; an effect the other way counts as inactive or inconclusive; also: % of control where 0% means no effect). In short, it runs like this: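 Quantitative HTS format in HepG2 cells stably expressing an ARE-luciferase reporter; 16 hr compound treatment at 37 C, luciferase signal detected with ONE-Glo.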
Experiment [19] is described as follows: qHTS assay for cell viability of the p53RE-bla HCT-116 cell line (AID 743292; active = well fitted curve in the direction sought with a large enough effect; an effect the other way counts as inactive or inconclusive; also: % is scaled to controls: 0 for no effect and ±100 for the full control effect; nearly all actives have a fitted effect of over 55% in size). In short, it runs like this: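 Viability of compound-treated p53RE-bla HCT-116 cells is taken from ATP-dependent luciferase luminescence. Treatment lasts 16 h at 37 C after a 5 h settling period; detection follows 30 min at room temperature.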
Experiment [20] addresses Nuclear receptor subfamily 1 group I member 2 (Rattus norvegicus) (UniProt Q9R1A7). Briefly: qHTS assay for small molecule activators of the rat pregnane X receptor (rPXR) signaling pathway (AID 651751; call rule not given here; also: 0% is about no effect). To be noted: rPXR reporter cells, luciferase (One-Glo), 24 h.

Chain of Nuclear receptor subfamily 1 group I member 2 (Rattus norvegicus) (Q9R1A7 whole entry, looked up): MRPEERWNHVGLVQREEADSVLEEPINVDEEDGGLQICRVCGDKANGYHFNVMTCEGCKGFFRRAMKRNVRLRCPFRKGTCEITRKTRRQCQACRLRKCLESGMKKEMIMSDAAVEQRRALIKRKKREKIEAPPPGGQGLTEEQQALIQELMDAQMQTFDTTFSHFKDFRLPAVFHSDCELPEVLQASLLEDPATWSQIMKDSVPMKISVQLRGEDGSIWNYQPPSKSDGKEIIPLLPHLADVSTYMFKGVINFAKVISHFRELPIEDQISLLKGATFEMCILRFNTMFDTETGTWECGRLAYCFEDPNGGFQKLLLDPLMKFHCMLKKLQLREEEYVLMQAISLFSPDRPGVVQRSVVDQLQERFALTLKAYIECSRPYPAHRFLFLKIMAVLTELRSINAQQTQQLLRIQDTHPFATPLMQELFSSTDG
Chain of Peroxisome proliferator-activated receptor alpha (Homo sapiens) (Q07869 whole entry, looked up): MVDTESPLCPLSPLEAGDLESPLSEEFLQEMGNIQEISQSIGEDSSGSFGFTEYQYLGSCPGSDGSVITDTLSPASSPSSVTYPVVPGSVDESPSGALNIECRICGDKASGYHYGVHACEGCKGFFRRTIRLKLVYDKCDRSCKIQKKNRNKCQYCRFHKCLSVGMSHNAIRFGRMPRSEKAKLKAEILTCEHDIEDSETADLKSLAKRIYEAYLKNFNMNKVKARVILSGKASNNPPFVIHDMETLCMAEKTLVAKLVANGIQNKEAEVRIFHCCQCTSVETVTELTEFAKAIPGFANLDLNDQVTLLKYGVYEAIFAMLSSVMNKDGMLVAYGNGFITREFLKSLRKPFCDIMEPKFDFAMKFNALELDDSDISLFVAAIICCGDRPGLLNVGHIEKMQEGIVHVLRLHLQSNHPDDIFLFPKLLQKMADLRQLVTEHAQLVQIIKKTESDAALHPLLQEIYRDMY
Chain of Retinoic acid receptor RXR-alpha (Homo sapiens) (P19793 whole entry, looked up): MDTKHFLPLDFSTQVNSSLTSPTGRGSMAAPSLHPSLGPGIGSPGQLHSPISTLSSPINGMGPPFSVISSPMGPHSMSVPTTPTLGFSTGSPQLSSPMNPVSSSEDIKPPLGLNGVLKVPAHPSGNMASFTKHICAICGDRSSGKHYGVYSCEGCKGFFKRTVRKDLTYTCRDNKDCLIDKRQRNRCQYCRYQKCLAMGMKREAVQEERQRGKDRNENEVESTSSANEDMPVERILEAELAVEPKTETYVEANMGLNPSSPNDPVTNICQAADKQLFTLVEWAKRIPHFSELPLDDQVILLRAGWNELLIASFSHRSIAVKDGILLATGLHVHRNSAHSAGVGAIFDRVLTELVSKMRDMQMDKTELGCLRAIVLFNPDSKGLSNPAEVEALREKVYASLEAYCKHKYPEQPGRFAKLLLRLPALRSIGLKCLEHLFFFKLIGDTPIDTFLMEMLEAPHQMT
Chain of Thyroid hormone receptor beta (Homo sapiens) (P10828 whole entry, looked up): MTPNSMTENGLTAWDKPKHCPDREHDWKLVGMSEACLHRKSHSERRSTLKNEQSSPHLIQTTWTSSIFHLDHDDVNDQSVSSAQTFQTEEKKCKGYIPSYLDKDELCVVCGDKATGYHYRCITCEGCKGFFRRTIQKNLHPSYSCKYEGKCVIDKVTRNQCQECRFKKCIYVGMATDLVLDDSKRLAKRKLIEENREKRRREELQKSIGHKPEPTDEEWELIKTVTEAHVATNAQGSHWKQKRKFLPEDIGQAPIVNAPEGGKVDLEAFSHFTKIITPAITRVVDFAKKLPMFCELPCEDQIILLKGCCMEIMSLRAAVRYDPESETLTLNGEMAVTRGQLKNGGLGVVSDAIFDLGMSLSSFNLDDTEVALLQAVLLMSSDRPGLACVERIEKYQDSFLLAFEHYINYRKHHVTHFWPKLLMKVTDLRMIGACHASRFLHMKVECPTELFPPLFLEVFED
Chain of Estrogen receptor (Homo sapiens) (P03372 whole entry, looked up): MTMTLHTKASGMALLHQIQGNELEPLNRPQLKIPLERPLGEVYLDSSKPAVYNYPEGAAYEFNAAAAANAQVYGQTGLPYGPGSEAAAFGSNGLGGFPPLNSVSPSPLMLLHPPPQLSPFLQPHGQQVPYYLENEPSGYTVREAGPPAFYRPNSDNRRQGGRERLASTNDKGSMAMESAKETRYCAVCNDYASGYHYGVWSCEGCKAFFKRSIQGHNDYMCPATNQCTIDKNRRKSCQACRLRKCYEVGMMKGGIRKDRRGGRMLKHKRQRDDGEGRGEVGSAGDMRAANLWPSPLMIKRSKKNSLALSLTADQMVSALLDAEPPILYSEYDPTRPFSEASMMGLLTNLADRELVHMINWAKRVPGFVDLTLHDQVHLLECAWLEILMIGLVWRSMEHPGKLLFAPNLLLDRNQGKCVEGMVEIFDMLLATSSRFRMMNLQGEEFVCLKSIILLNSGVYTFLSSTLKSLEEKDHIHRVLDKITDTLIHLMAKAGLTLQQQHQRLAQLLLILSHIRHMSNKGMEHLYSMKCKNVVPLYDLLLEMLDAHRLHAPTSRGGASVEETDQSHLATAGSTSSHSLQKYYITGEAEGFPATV
Chain of Vitamin D3 receptor (Homo sapiens) (P11473 whole entry, looked up): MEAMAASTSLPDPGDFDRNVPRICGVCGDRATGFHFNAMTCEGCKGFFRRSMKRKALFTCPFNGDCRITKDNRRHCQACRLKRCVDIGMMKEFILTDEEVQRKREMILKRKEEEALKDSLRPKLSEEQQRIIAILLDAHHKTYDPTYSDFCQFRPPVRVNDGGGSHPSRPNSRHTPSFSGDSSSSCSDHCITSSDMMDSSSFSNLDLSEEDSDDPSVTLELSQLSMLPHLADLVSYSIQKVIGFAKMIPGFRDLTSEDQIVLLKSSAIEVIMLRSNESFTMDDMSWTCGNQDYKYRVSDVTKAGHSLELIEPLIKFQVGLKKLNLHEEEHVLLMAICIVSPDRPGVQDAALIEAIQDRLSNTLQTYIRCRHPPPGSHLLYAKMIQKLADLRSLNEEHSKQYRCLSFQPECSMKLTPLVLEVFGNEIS
Chain of Peroxisome proliferator-activated receptor gamma (Homo sapiens) (P37231 whole entry, looked up): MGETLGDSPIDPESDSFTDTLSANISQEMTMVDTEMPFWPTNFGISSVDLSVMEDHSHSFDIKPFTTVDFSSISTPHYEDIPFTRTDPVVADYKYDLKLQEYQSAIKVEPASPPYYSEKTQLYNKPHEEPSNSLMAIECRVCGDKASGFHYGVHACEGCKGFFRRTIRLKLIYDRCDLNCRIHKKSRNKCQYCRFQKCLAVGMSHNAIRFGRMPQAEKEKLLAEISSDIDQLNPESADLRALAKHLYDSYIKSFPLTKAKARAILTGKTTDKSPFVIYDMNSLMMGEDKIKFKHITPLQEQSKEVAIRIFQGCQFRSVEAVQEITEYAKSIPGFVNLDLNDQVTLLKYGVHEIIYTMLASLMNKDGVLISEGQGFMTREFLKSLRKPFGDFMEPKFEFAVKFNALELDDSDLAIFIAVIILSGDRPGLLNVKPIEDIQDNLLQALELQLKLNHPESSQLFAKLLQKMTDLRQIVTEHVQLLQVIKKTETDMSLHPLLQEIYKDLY
Chain of Peroxisome proliferator-activated receptor delta (Homo sapiens) (Q03181 whole entry, looked up): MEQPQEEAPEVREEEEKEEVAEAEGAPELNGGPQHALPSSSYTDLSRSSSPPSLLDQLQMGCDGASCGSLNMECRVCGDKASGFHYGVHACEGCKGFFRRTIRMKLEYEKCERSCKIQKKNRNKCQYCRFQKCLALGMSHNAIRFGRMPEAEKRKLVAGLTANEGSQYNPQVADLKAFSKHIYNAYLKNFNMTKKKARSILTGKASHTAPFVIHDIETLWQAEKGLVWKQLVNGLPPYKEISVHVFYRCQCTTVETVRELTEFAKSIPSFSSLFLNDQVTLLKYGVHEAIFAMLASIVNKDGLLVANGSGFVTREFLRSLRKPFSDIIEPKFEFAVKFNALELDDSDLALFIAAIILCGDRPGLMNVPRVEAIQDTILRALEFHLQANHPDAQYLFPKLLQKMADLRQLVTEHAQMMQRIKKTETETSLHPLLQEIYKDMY

On to `CCOC(=O)Nc1cccc(OC(=O)Nc2ccccc2)c1`, for which the Potency result in experiment [1], in [2], in [4], in experiment [5], in experiment [6] and in [8] was “inactive” each time. Also, the outcome in experiment [3] and in experiment [7] was inactive. In addition, the max response was 0.0057% in [9]; -20.8% (inactive) in experiment [10]; -0.828% (inactive) in [14]; -18.4% (inactive) in experiment [15]; -5.43% (inactive) in [16]. Moreover, the activity change % (negative = inhibition) in [11] was 5.59% (inactive). In [12], the activation was -3.18% (inactive). Further, the Potency in [13] was 44.7 µM (active).

For the compound `O=C(O)c1nc(Cl)ccc1Cl`, the Potency entry in [1], in experiment [2], in experiment [8], in [17], in [18] and in experiment [19] was “inactive” each time. Also, the max response in experiment [9] was -5.13% and -14.7%; in experiment [10], -18.6% (inactive) and -6.7% (inactive); in experiment [14], -1.62% (inactive) and -4.61% (inactive); in experiment [15], -0.246% (inactive) and 14% (inactive); in experiment [16], -0.844% (inactive) and 6.6% (inactive); in [20] it was 3.48% (inactive) and 10.3% (inactive). Besides, the activity change % (negative = inhibition) in experiment [11] is -7.12% (inactive). Further, the activation is 3.37% (inactive) in experiment [12]; 0.739% (inactive) and -2.14% (inactive) in experiment [13].

On to `CCCN(CC)CC1COC2(CCC(C(C)(C)C)CC2)O1` (stereo not drawn), for which the Potency result in experiment [1], in [2], in experiment [6], in experiment [8], in experiment [17] and in [18] was “inactive” each time. Besides, the Potency entry in experiment [19] was “inactive”. In addition, the outcome in [3] and in experiment [7] was inactive. The max response in experiment [9] was -13.8%; in experiment [10], -5.06% (inactive); in experiment [14], 0.269% (inactive); in experiment [15], -11.5% (inactive); in [16], -13.1% (inactive); in experiment [20] it was -3.48% (inactive). For the same compound, the activation in experiment [12] is -4.98% (inactive); in [13] it was -1.94% (inactive).

As for `CNC(=O)O/N=C(\SC)C(=O)N(C)C`, the Potency result in experiment [1], in [4], in experiment [6], in experiment [8], in experiment [18] and in [19] was “inactive” throughout. In addition, the compound was classed as inactive in experiment [3] and in experiment [7]. In addition, the max response in [9] was -5.53%; in [10], -20.9% (inactive); in experiment [14] it was 0.554% (inactive); in experiment [15] it was -17.7% (inactive); in experiment [16], -24.8% (inactive); in experiment [20], -0.972% (inactive). In addition, the activity change % (negative = inhibition) in [11] is 0.203% (inactive). The results for the activation in experiment [12] and in experiment [13] were 2.97% (inactive) and -0.668% (inactive), respectively.

Consider `CSC(=O)c1c(C(F)F)nc(C(F)(F)F)c(C(=O)SC)c1CC(C)C`, for which the Potency result in experiment [1], in [2], in experiment [4], in experiment [5], in experiment [6] and in experiment [17] was “inactive” in each case. The Potency result in [18] and in [19] was “inactive” throughout. In addition, the compound was classed as inactive in experiment [3] and in experiment [7]. The max response in experiment [9] was -14.1%; in experiment [10], -15.4% (inactive); in experiment [14], 6.5% (inactive); in [15] it was -2.65% (inactive); in [16] it was -16.9% (inactive). Moreover, the activity change % (negative = inhibition) in [11] is -31.5% (inactive). Further, the activation is -0.469% (inactive) in experiment [12] and 1.06% (inactive) in experiment [13].
